The structures appear in SMILES notation. Activity calls are given as the source filed them.

The source of these data is PubChem BioAssay.

Experiment [1] concerns the target Albumin (Bos taurus) (UniProt P02769). As to the kind of experiment: compounds binding labelled BSA control protein – biochemical, small-molecule microarray, Alexa647 label, 635/667 nm fluorescence, artefact control for SMM control protein annotation, profiling panel (AID 1118).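 Note: score merges 667 nm emission intensity and signal-to-noise per printed compound spot.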 As to conditions: BSA-A647 binding, fluorescence 635 nm, higher = more signal.
The nature of experiment [2]: probe aXIP binding to arrayed compounds – biochemical, NeuroSMM set, 635/667 nm fluorescence, primary screen (AID 1119).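 Note: probe is the protein aXip251-270 applied at 1 µg/mL to compound-printed slides; binding of probe to printed compounds measured as 667 nm fluorescence plus signal to noise.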 The note with it: small-molecule microarray, higher = more signal, called active from +8 up or from −8 down.
Experiment [3] in a line: probe aNOTCH3 binding on compound microarray – biochemical, small-molecule microarray, 635/667 nm fluorescence, primary screen (AID 1120).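 Note: probe is a biotin-tagged antibody raised against NOTCH3 rather than NOTCH3 protein; score merges spot fluorescence near 667 nm with spot signal to noise.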 The note with it: higher = more signal.
Experiment [4] is described as follows: probe aNOTCH2 binding on compound microarray – biochemical, small-molecule microarray, 635/667 nm fluorescence, primary screen (AID 1121).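 Note: score merges feature fluorescence read at 667 nm with its signal to noise.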 The note with it: higher = more signal.
The target in experiment [5] is Carbonic anhydrase 2 (Homo sapiens) (UniProt P00918). The experiment is described as follows: compounds binding carbonic anhydrase 2 – biochemical, small-molecule microarray, Alexa647-labelled CAII, profiling panel (AID 1122). The note with it: CAII-A647 binding fluorescence, higher = more signal.
The nature of experiment [6]: COS7 lysate on small-molecule microarray, probe aHis, 635 nm (AID 1123).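 Note: z-score combines 667nm fluorescence intensity with signal-to-noise per printed compound spot.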 The note with it: COS7 cell lysate, fluorescence, higher = more signal.
Experiment [7] in a line: probe aLAP1 signal on lysate-treated microarray – cell lysate, small-molecule microarray, COS7 lysate, primary screen (AID 1124).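 Note: lysate comes from COS7 cells expressing LAP1 and is applied at 0.3 µg/mL; score merges spot fluorescence near 667 nm with signal-to-noise over triplicate slides.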 As to conditions: probe aLAP1, fluorescence, higher = more signal.
Experiment [8] deals with Sam68 (KHDRBS1). As to the kind of experiment: compounds binding KHDRBS1 protein – biochemical, small-molecule microarray, 635 nm fluorescence, primary screen (AID 1125).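 Note: score merges 667 nm channel intensity with signal to noise over triplicate slides.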 The note with it: higher = more signal.
Experiment [9] deals with Chordin-like protein 2 (CHRDL2). The experiment is described as follows: compounds binding chordin-like 2 – biochemical, small-molecule microarray, 635 nm fluorescence, primary screen (AID 1126).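 Note: printed compound slides probed with Chrdl2 protein at 4 µg/mL for 1 h at 4 C; score merges 667 nm emission intensity with signal to noise over three replicate slides.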 As to conditions: fluorescence 635 nm, higher = more signal.
Experiment [10] has as its target Concanavalin-A (Canavalia ensiformis) (UniProt P02866). The experiment is described as follows: compounds binding concanavalin A lectin – biochemical, small-molecule microarray, Alexa647 label, 635 nm, artefact control for SMM control protein annotation, primary screen (AID 1127).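 Note: z combines 667 nm emission intensity with signal-to-noise across three replicate slides.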 The note with it: ConA-A647 binding fluorescence, higher = more signal.
The nature of experiment [11]: compounds binding Alexa647 anti-His antibody – biochemical, small-molecule microarray, 635 nm fluorescence, artefact control for SMM control protein annotation, primary screen (AID 1128).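 Note: score merges feature fluorescence with signal-to-noise for each printed compound spot.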 The note with it: higher = more signal.
The subject of experiment [12] is Human papillomavirus type 1a E7 protein (residues 1-88). As to the kind of experiment: HPV1a E7 small-molecule binders, primary screen, biochemical, small-molecule microarray, residues 1-88, 635 nm (AID 1129). The note with it: small-molecule microarray binding, fluorescence 635 nm; higher = more signal.
The target in experiment [13] is Focal adhesion kinase 1 (Homo sapiens) (UniProt Q05397). The experiment is described as follows: PTK2 protein binding on printed compound slides – biochemical, small-molecule microarray, 635/667 nm fluorescence, BSA, DTT, primary screen (AID 1130).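 Note: composite of spot emission at 667 nm and signal to noise over triplicate slides.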 The note with it: 635 nm fluorescence, higher = more signal.
Sequence of Focal adhesion kinase 1 (Homo sapiens) (Q05397 whole entry, looked up): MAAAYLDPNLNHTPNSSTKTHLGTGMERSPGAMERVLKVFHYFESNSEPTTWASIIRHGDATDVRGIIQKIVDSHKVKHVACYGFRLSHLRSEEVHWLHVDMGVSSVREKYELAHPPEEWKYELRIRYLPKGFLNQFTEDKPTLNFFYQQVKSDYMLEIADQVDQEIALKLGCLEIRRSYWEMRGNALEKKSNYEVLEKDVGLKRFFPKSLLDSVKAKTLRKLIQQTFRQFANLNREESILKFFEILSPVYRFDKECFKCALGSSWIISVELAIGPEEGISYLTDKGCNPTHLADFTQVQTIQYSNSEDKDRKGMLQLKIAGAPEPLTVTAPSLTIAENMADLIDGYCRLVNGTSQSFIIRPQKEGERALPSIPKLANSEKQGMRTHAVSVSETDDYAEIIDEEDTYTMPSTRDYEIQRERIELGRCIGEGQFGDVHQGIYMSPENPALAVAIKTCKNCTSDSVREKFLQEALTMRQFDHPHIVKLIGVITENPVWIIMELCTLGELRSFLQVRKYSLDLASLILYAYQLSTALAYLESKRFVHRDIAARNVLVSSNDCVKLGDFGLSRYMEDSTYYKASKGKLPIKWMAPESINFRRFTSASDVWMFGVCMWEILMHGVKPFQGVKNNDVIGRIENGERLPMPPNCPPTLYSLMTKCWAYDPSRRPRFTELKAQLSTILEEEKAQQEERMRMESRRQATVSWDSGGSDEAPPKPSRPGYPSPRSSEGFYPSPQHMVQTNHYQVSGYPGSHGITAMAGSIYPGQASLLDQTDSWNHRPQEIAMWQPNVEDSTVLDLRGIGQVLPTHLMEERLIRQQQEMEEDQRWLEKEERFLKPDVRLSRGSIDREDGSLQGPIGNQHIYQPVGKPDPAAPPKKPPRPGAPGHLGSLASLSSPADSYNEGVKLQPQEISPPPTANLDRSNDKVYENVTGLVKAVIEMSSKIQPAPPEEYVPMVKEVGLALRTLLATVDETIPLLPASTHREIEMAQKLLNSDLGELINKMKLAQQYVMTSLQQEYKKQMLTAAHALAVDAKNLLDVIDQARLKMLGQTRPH
The test system of experiment [14] is Fibrinogen (Alexa647-labelled). As to the kind of experiment: Alexa647-fibrinogen binding to printed small molecules – biochemical, small-molecule microarray, 635/667 nm fluorescence, artefact control for SMM control-protein annotation, profiling panel (AID 1131).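 Note: z-score merges 667 nm fluorescence with per-spot signal-to-noise over triplicate slides.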 As to conditions: fibrinogen-A647 binding fluorescence, higher = more signal.
The target in experiment [15] is Follistatin (Homo sapiens) (UniProt P19883). The experiment is described as follows: FST protein binding to printed compounds – biochemical, small-molecule microarray, 635/667 nm fluorescence, primary screen (AID 1132). As to conditions: 635 nm fluorescence, higher = more signal.
Sequence of Follistatin (Homo sapiens) (P19883 whole entry, looked up): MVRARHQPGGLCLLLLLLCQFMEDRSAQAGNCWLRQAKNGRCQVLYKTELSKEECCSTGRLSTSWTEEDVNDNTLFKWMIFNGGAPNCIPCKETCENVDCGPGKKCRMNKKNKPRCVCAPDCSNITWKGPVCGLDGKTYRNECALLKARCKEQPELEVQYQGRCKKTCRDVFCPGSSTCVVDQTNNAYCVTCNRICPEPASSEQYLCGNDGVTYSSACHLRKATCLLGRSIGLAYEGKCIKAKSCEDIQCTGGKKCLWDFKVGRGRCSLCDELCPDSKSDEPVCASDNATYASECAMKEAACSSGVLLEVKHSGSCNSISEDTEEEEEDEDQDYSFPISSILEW
The target of experiment [16] is Fibroblast growth factor 2 (Homo sapiens) (UniProt P09038). The experiment is described as follows: basic fibroblast growth factor binding to printed compounds – biochemical, small-molecule microarray, 635/667 nm fluorescence, primary screen (AID 1133). The note with it: FGF2, fluorescence 635/667, higher = more signal.
Sequence of Fibroblast growth factor 2 (Homo sapiens) (P09038 whole entry, looked up): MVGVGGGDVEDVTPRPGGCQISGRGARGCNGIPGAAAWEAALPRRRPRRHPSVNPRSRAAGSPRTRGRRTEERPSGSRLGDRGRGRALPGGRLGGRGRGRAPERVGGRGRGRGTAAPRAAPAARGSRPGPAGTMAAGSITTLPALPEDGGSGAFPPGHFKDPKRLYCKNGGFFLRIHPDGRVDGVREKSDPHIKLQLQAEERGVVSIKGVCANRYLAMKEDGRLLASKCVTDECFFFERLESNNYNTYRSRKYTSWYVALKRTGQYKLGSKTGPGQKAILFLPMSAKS
Experiment [17] can be described thus: JC-1 mitochondrial potential readout, lung cancer cells – cell-based, A549, JC-1 fluorescence, basal, 24 h, 100 nL, profiling panel (AID 1138).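 Note: A549 lung adenocarcinoma cells under basal conditions with no added stimulus; test concentration not given here.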 The note with it: higher = more signal.
In experiment [18] the test system is Lefty1. The experiment is described as follows: Lefty1 protein binding to printed compounds – biochemical, small-molecule microarray, 635/667 nm fluorescence, primary screen (AID 1139). As to conditions: fluorescence 635/667, higher = more signal.
Experiment [19] concerns wheat germ agglutinin (Triticum aestivum), Alexa647-labelled. As to the kind of experiment: Alexa647-WGA lectin binding to printed small molecules – biochemical, small-molecule microarray, 635/667 nm fluorescence, artefact control for SMM control-protein annotation, profiling panel (AID 1140).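 Note: score merges 667 nm feature emission with signal to noise over triplicate slides.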 The note with it: WGA-A647 binding, 635 nm fluorescence, higher = more signal.
In experiment [20] the target is Luciferin 4-monooxygenase (Photinus pyralis) (UniProt P08659). As to the kind of experiment: inhibition of purified Photinus pyralis luciferase – biochemical, luminescence, purified enzyme, 2006 set, primary screen (AID 1141).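 Note: cell-free assay with purified firefly luciferase at 100 ng per well in PBS; test concentration not given here.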 As to conditions: purified firefly luciferase, SteadyGlo luminescence, 30 min; higher = more signal, called active from +8 up or from −8 down.
Sequence of Luciferin 4-monooxygenase (Photinus pyralis) (P08659 whole entry, looked up): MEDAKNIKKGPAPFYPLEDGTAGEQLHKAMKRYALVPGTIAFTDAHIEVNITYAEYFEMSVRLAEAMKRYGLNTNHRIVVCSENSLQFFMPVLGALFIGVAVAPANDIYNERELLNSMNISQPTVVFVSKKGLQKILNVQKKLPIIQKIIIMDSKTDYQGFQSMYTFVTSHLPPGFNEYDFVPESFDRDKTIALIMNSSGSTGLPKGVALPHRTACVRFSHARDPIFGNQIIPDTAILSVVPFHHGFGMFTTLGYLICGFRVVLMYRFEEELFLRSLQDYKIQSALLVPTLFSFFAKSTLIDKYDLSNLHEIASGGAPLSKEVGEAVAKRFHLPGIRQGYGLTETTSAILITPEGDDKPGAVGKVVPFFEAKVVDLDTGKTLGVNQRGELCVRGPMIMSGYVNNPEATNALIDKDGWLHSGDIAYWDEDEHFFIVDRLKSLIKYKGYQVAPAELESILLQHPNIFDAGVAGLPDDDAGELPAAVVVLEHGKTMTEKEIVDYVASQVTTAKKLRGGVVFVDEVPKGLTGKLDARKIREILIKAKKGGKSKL

Sequence of Concanavalin-A (Canavalia ensiformis) (P02866 whole entry, looked up): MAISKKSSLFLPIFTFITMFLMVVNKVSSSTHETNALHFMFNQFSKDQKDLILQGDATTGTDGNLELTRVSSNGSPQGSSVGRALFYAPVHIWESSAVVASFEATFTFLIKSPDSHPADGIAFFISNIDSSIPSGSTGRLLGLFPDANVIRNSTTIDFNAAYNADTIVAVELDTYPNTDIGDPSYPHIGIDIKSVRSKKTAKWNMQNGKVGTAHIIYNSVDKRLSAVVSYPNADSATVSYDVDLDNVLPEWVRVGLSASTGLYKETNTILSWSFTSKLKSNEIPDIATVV
Sequence of Albumin (Bos taurus) (P02769 whole entry, looked up): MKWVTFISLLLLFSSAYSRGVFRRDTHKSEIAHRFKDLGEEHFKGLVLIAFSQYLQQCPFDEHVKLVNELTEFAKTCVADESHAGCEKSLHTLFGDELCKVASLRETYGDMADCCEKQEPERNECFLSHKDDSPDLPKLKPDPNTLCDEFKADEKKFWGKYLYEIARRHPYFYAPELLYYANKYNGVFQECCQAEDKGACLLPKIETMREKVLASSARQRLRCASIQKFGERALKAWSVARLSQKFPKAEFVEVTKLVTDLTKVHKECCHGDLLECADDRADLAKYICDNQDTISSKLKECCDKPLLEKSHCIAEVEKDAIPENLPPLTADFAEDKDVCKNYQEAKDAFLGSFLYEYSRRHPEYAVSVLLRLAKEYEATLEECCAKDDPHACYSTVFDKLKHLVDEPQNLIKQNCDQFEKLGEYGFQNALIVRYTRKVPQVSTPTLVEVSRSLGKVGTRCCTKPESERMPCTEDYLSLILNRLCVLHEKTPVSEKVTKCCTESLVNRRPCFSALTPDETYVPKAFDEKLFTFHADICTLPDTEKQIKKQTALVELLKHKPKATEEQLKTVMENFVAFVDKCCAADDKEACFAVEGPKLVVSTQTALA

On to `CC1C2C(CCCO)=CC(C3C(=O)N(C)C(=O)C23)N1Cc1cccc(OC(F)(F)F)c1` (stereo not given), for which the composite z-score in experiment [1] was determined as 1; in [3], 0.126; in [4], 0.0083; in experiment [5], 0.854; in experiment [6] it was 2.43; in experiment [7], 0.267. For the same compound, the composite z-score is 1.29 in experiment [8]; -0.262 in [9]; 0.96 in experiment [10]; 0.503 in [11]; 1.2 in experiment [12]; 0.849 in experiment [13]. The composite z-score came to 0.971 in experiment [14]; 0.301 in [15]; 0.303 in [16]; 0.286 in experiment [18]; 0.877 in [19]. For the same compound, the composite Z-score in experiment [2] was -0.0186 (inactive). Also, the figures for the z-score in [17] and in experiment [20] were -0.703 and -1.02 (inactive), respectively.

As to `CCCCC(=C=CC[C@@H](O)c1ccccc1OCCO)C[C@@H](O)c1ccccn1`, the composite z-score in [1] is 0.043; in experiment [3] it was -0.0077; in experiment [4], -0.197; in experiment [5], 0.678; in experiment [6], 0.522; in experiment [7], 0.137. Moreover, the composite z-score in experiment [8] was 0.81; in [9] it was 0.179; in experiment [10], 0.287; in experiment [11], -0.242; in [12], 0.451; in experiment [13] it was 0.36. Further, the composite z-score in [14] is 0.296; in [15], 0.638; in [16] it was 0.356; in experiment [18], 0.699; in [19] it was -0.306. Besides, in experiment [2], the composite Z-score is 0.504 (inactive). The values for the z-score in experiment [17] and in experiment [20] were 0.969 and -0.96 (inactive), respectively.

As to `CCCCC(=C=CC[C@H](O)c1cccc(OCCO)c1)C[C@H](O)c1cc(Cl)cc(Cl)c1O`, the composite z-score is 0.436 in [1]; -0.0288 in experiment [3]; -0.143 in [4]; 0.465 in experiment [5]; 0.686 in experiment [6]; -0.151 in [7]. For the same compound, the composite z-score in experiment [8] was 1.03; in [9] it was 0.0963; in experiment [10], 1.04; in [11], 0.172; in experiment [12], 0.559; in experiment [13] it was -0.0043. In addition, the composite z-score turned out to be 0.489 in experiment [14]; 1.11 in experiment [15]; 0.272 in experiment [16]; 1.46 in experiment [18]; 0.749 in [19]. In addition, in [2], the composite Z-score is 0.41 (inactive). Also, the results for the z-score in [17] and in [20] were 0.691 and -0.677 (inactive), respectively.

In the case of `O=C1O[C@H](c2ccccc2)[C@H](c2ccccc2)N2[C@H]1[C@@H](C(=O)N1CCCCCCC1)[C@]1(C(=O)Nc3ccc(C#CCCO)cc31)[C@H]2c1ccc(O)cc1`, the composite z-score in experiment [1] stood at 0.777; in experiment [3], 2.27; in experiment [4], 1.18; in [5], 0.91; in experiment [6], 4.64; in experiment [7] it was 1.53. The composite z-score is 1.35 in [8]; 1.68 in [9]; 1.17 in experiment [10]; 2.12 in [11]; 1.32 in experiment [12]; 4.55 in experiment [13]. Also, the composite z-score stood at 0.967 in [14]; 1.56 in [15]; 1.71 in experiment [16]; 1.85 in experiment [18]; 1.68 in experiment [19]. The composite Z-score in experiment [2] was 9.39 (active). Further, the z-score is 0.889 in experiment [17] and 0.628 (inactive) in [20].
